Data taken from the supplement of paper PMC7411640.
Where a name gives a salt, the structure may show the parent alone.

System: MDA-MB-468
Test: phospho-S6 immunofluorescence (DAPI-normalised), per-plate z-score; higher = higher phospho-S6 signal (less pathway suppression)
Conditions: 24 h
Protocol: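 GPCR-targeted compound library (MedChemExpress HY-L006) tested on MDA-MB-468 PTEN-null TNBC cells in 384-well plates at 0.1, 1 or 10 uM, combined with vehicle, GDC0941 450 nM or lapatinib 1 uM, for 24 h. Phospho-S6 (S240/244) immunofluorescence normalised to DAPI and expressed as a per-plate z-score; values are the mean of biological triplicates.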

Compound	phospho-S6 immunofluorescence (z-score) (co-treatment: GDC0941 450 nM)	phospho-S6 immunofluorescence (z-score) (co-treatment: lapatinib 1 uM)	phospho-S6 immunofluorescence (z-score) (co-treatment: vehicle)
C[N+]1(C)[C@@H]2C[C@@H](OC(=O)[C@H](CO)c3ccccc3)C[C@H]1[C@@H]1O[C@@H]12 [Methscopolamine (bromide)] (compound 10 µM)	0.05	0.43	0.6
COc1ccc2c(c1)[C@]13CCCC[C@@H]1[C@H](C2)N(C)CC3 [Dextromethorphan (hydrobromide hydrate)] (compound 10 µM)	-0.24	-0.31	0.42
C[C@H]1CNCCc2ccc(Cl)cc21 [Lorcaserin (Hydrochloride)] (compound 10 µM)	-1	-0.25	-0.95
CCC1(c2cccc(O)c2)CCCCN(C)C1 (centres undefined) [Meptazinol (hydrochloride)] (compound 10 µM)	0.48	0.25	0.11
CC(C)(C)NCC(O)c1cc(Cl)c(N)c(Cl)c1 (centres undefined) [Clenbuterol (hydrochloride)] (compound 10 µM)	1.42	1.64	0.37
C[N@+]1(CC2CC2)CC[C@]23c4c5ccc(O)c4O[C@H]2C(=O)CC[C@@]3(O)[C@H]1C5 [Methylnaltrexone (Bromide)] (compound 10 µM)	0.46	0.44	-0.66
COc1ccc2[nH]cc(C3=CCNCC3)c2c1 (compound 10 µM)	-0.19	-2.58	-0.11
CC[N+](C)(CC)CCOC(=O)C(O)(c1ccccc1)c1ccccc1 [Methylbenactyzium Bromide] (compound 10 µM)	-0.26	-0.59	-0.57
COC(=O)C1=CCCN(C)C1 [Arecoline (hydrobromide)] (compound 10 µM)	0.22	0.44	0.56
CN1[C@@H]2CC[C@H]1C[C@@H](OC(=O)C(CO)c1ccccc1)C2 (some centres undefined) [Atropine (sulfate monohydrate)] (compound 10 µM)	-1.09	-0.18	-0.82
CNC(C)Cc1ccccc1OC (centres undefined) [Methoxyphenamine (Hydrochloride)] (compound 10 µM)	0.57	-0.2	0.23
CN1CCC2=C(C1)c1ccccc1Cc1ccccc12 [Setiptiline (maleate)] (compound 10 µM)	-0.68	-1.28	-1.11
CCCC(C)(C)c1ccc2c(c1)OC(C)(C)[C@@H]1CC=C(C)C[C@@H]21 (compound 10 µM)	2.38	1.8	2.21
